High-throughput results (PubChem BioAssay)
WRN inhibitor: inhibitors of human WRN helicase | WRN helicase unwinding, fluorescent forked duplex, kinetic | Potency, µM (top dose mostly 114 µM), most hits filed as inhibitors | 360,000 compounds, 0.46% hits; note: nearly all actives have a fitted effect of over 55% in size
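Kinetic fluorescence helicase assay: unwinding of a quenched forked DNA duplex (100 nM final) with 2 mM ATP final raises red fluorescence (525/598 nm). Compounds sat 15 min at room temperature with 20 nM WRN beforehand.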
POLI inh: inhibitors of human DNA polymerase iota; 390,000 compounds, 1% hits; Potency, µM (top dose mostly 115 µM), actives largely listed as inhibitors; AID 588590; Pol iota fluorescent replication assay, 10 min
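Fluorescent replication assay read twice, at 0 min and 10 min after adding 50 nM (final) substrate. Enzyme (10 nM) and compounds were first incubated 15 min at room temperature; enzyme-free buffer wells were negative controls.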
PI5P4K alpha inh: blocks human PI5P4K alpha kinase activity; PI5P4Kalpha enzyme, ADP-Glo luminescence, 60 min; active compounds read low; max response, %; 330,000 compounds, 1.2% hits; active = max response of -50% or lower; inconclusive = between -30% and -50%; inactive = -30% or higher; note: value at the top dose of about 77 µM
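Single end-point luminescence (ADP-Glo) quantified ADP from PI5P4Kalpha turnover; ATP 5 microM final, 1 h at RT, 0.1% CHAPS and 0.28 mM EGTA in HEPES pH 7.4.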
Pol kappa inh-1: blocks human DNA polymerase kappa activity | Q9UBT6 | AID 588579 | 400,000 compounds, 0.53% hits | Potency, µM (highest dose often 107 µM), actives largely listed as inhibitors | purified Pol kappa, fluorescent DNA synthesis assay, 10 min
Target sequence (Q9UBT6 whole entry, looked up): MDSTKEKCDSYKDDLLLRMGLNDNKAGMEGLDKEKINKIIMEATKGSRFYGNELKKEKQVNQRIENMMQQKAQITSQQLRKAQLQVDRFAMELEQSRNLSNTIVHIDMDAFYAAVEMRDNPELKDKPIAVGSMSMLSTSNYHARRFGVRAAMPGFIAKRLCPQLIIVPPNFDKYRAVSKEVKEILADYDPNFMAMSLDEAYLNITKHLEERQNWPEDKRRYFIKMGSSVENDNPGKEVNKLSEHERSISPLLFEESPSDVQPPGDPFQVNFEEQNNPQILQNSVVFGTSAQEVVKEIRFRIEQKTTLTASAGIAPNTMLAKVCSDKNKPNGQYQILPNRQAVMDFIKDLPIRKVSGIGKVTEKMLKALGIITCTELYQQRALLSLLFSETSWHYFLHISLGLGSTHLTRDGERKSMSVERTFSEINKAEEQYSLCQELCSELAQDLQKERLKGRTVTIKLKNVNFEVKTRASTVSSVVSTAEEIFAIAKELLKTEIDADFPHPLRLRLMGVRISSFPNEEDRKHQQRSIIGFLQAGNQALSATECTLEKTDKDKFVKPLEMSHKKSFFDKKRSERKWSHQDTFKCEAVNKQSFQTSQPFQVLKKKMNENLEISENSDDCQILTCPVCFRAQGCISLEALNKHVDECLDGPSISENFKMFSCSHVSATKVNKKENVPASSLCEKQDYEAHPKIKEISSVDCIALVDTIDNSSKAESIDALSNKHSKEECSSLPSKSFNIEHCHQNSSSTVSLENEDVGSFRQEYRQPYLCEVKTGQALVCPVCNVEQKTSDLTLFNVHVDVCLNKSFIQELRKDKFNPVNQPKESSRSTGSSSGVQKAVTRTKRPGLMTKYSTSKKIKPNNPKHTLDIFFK
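Kinetic fluorescence screen: compound preincubated 15 min RT with 10 nM enzyme; 50 nM substrate (final) initiates; reads at 0/10 min.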
POLB inh: blocks human DNA polymerase beta activity | P06746 | Pol beta primer extension/strand displacement, fluorescence kinetic | Potency, µM (top dose mostly 114 µM), hits mostly inhibitors | 340,000 compounds, 1.3% hits
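Preincubation: enzyme (10 nM) with compound, 15 min, RT. Reaction: substrate added to 50 nM final. Reads: 0 and 10 min. Analysis: normalized, Hill fit.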
Pol eta inh-1: blocks human DNA polymerase eta activity | AID 588591 | 390,000 compounds, 1.2% hits | Q9Y253 | Potency, µM (top dose mostly 114 µM), hits mostly inhibitors | recombinant Pol eta, fluorescent DNA replication assay
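Fluorescent replication assay: 50 nM final substrate added after a 15 min room-temperature compound preincubation with 10 nM enzyme. Signal taken at 0 min and again at 10 min.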
BAZ2B confirm: confirmation of human BAZ2B bromodomain inhibitors. shares compounds with Pol kappa inh-1. AlphaScreen BAZ2B / biotin-H3K14Ac peptide displacement. Potency, µM, most hits filed as inhibitors. 25 compounds, 100% hits. AID 588809; calls by dose curve
AlphaScreen ctr: AlphaScreen signal interference, BAZ2B hit counter-screen; shares compounds with Pol kappa inh-1; 25 tested, under 10 active; AlphaScreen biotin-His6 peptide bead counterscreen, signal decrease; AID 588859; Potency, µM (doses to about 57.1 µM), hits mostly inhibitors;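 active = clear concentration-dependent signal drop in the bead assay lacking the target, so a primary-screen artifact; inconclusive = weak, partial or single-dose response; inactive = no response, so a real primary hit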
PGK validate: blocks T. brucei phosphoglycerate kinase; Potency, µM (top dose mostly 57.5 µM), most hits filed as inhibitors; shares compounds with Pol kappa inh-1; 500 compounds, 79% hits; TbPGK coupled GAPDH assay, Kinase-Glo luminescence; note: nearly all actives have a fitted effect of over 65% in size
POLI cherry-pick: Inhibitors of human DNA polymerase iota, confirmation | shares compounds with Pol kappa inh-1 | Pol iota primer extension, TAMRA/BHQ fluorescence | Potency, µM, hits mostly inhibitors | 1,500 compounds, 77% hits
GALK confirm: confirmation of human galactokinase (GALK) inhibitors | purified GALK, Kinase-Glo ATP depletion luminescence | shares compounds with Pol eta inh-1 | 150 compounds, 70% hits | Potency, µM (doses to about 115 µM), usual class: inhibitors
GALK redox cs: redox cycling activity in phenol red-HRP assay; shares compounds with Pol eta inh-1; Phenol red-HRP H2O2 redox cycling, absorbance 600 nm; Potency, µM (top dose mostly 115 µM), hits mostly inhibitors; 150 compounds, 40% hits; AID 2035
HEK293 tox: counter-screen for GALK inhibitors: HEK293 cell cytotoxicity. shares compounds with Pol eta inh-1. HEK-293 viability, ATP luminescence (CellTiter-Glo), 24/48 h. Potency, µM (highest dose often 46.1 µM), actives largely listed as inhibitors. 170 compounds, 10% hits
Pol kappa inh-2: Pol kappa (human) inhibition, cherry-pick confirmation. 920 compounds, 76% hits. purified Pol-kappa, fluorescent strand-displacement substrate. Potency, µM, hits mostly inhibitors. shares compounds with Pol eta inh-1
Pol eta inh-2: Pol eta (human) inhibition, cherry-pick confirmation. AID 720502. Potency, µM, hits mostly inhibitors. shares compounds with Pol eta inh-1. 2,600 compounds, 64% hits. Pol eta primer extension, TAMRA/BHQ fluorescence, 10 min
Large screens that a line does not name were inactive (follow-up assays come after a bar, where shown). Hits are enriched below; roughly 2.8% of the tested compounds scored in any of these assays. Unless noted, calls come from the whole dose curve; as a rule, active = well fitted curve in the direction sought with a large enough effect; inconclusive = small, poorly fitted or top-dose-only effect, or another doubt; inactive = no such curve, though single readings can be large; an effect the other way counts as inactive or inconclusive.

C[C@]12CC[C@@H]3c4ccc(O)cc4C[C@@H](CCCCCCCCCS(=O)CCCC(F)(F)C(F)(F)F)[C@H]3[C@@H]1CC[C@@H]2O (some centres not stated)	none (no result: WRN inhibitor, POLI inh, PI5P4K alpha inh, POLB inh, Pol eta inh-1)
O=C(CSc1nc(-c2ccc(F)cc2)nc2c1Cc1ccccc1O2)Nc1cccc(C(=O)O)c1	WRN inhibitor inconclusive, POLI inh 5.62µM, PI5P4K alpha inh inconclusive, Pol kappa inh-1 8.91µM, POLB inh 2.82µM, Pol eta inh-1 10µM | BAZ2B confirm 28.2 | AlphaScreen ctr inactive | PGK validate 1.63µM | POLI cherry-pick 3.36 | Pol eta inh-2 75.7
C=C1C(=O)OC2CC(C)C3C=CC(=O)C3(C)C(O)C12 (configuration not stated)	POLI inh inconclusive, Pol eta inh-1 inconclusive (no result: POLB inh)
O=C1C(=O)c2ccccc2-c2ccccc21	POLI inh 0.708µM, POLB inh inconclusive, Pol eta inh-1 2.51µM | PGK validate 4.11µM | GALK confirm 1.88µM | GALK redox cs 0.841µM | HEK293 tox 7.05µM
C[C@]12CC[C@H]3[C@@H](CCC4=CC(=O)CC[C@@H]43)[C@@H]1CC[C@@H]2O	none (no result: POLB inh)
Cc1cccc(N2C(=O)/C(=C/c3ccc(CN(CCC#N)S(C)(=O)=O)o3)C(=O)NC2=S)c1	WRN inhibitor 28.2µM, POLI inh 8.91µM, PI5P4K alpha inh -56.2, Pol kappa inh-1 22.4µM, POLB inh 20µM, Pol eta inh-1 6.31µM | POLI cherry-pick 67 | Pol kappa inh-2 10.6 | Pol eta inh-2 inconclusive
O=S(=O)(CCN1CCN(c2ccccn2)CC1)c1ccc(Cl)cc1Cl	none
O=C1NC(=O)C(=Cc2ccco2)C(=O)N1	WRN inhibitor inconclusive, POLI inh inconclusive, PI5P4K alpha inh -83.7, Pol kappa inh-1 39.8µM, Pol eta inh-1 8.91µM (no result: POLB inh) | PGK validate 3.66µM | POLI cherry-pick 67 | Pol kappa inh-2 21.2 | Pol eta inh-2 30.1
COc1ccc(NCC(=O)N2CCCC2)cc1Cl	none
CCN1C(=O)/C(=C/c2ccc3c(c2)CCN3CCCCl)C(=O)NC1=S	POLI inh 14.1µM, PI5P4K alpha inh -72.9, Pol kappa inh-1 44.7µM, POLB inh 28.2µM, Pol eta inh-1 12.6µM | POLI cherry-pick 67 | Pol eta inh-2 42.6
COc1ccccc1N1C(=O)NC(=O)/C(=C/c2ccc3c(c2)Cc2ccccc2-3)C1=O	POLI inh inconclusive, PI5P4K alpha inh inconclusive
O=c1c2ccccc2nc(-c2cccs2)n1-c1ccccc1	POLB inh inconclusive
O=C(c1cccc2ccccc12)C1CCCN(C2CCC2)C1 (configuration not stated)	POLI inh inconclusive, Pol kappa inh-1 inconclusive, Pol eta inh-1 inconclusive | Pol eta inh-2 inconclusive
C=Cc1cc(OC)c2c(c1)c(=O)oc1c2cc(OC)c2c(O)ccc(C3OC(C)C(O)C(C)(O)C3O)c21 (configuration not stated)	WRN inhibitor 10µM, POLI inh 2.51µM, Pol kappa inh-1 3.98µM, Pol eta inh-1 1.41µM (no result: POLB inh) | POLI cherry-pick 4.74 | Pol eta inh-2 10.7
Clc1ccccc1C(c1ccccc1)(c1ccccc1)n1cccn1	none (no result: WRN inhibitor, POLI inh, PI5P4K alpha inh, POLB inh, Pol eta inh-1)
O=C1NC(=O)N(c2ccccc2)C(=O)/C1=C\c1ccccc1[N+](=O)[O-]	WRN inhibitor inconclusive, POLI inh inconclusive, PI5P4K alpha inh inconclusive
CC(C)[C@H](NC(=O)[C@H](CCC(=O)O)NC(=O)[C@H](Cc1ccccc1)NC(=O)[C@@H](C)NC(=O)[C@@H](N)Cc1ccc(O)cc1)C(=O)N[C@H](C(=O)NCC(N)=O)C(C)C	none (no result: WRN inhibitor, POLI inh, PI5P4K alpha inh, POLB inh, Pol eta inh-1)
O=C1/C(=C/c2ccc(N(CCCl)CCCl)cc2)Cc2ccccc21	none (no result: WRN inhibitor, PI5P4K alpha inh, POLB inh, Pol eta inh-1)
C=C(C)C(=O)Nc1cccc(C2=NOC3(C2)C[C@@H](C(N)=O)N(C(=O)C2(C)CC2)C3)c1 (some centres not stated)	WRN inhibitor inconclusive, POLI inh 50.1µM, Pol kappa inh-1 44.7µM, POLB inh 1.12µM, Pol eta inh-1 3.16µM | BAZ2B confirm 1.26 | AlphaScreen ctr inconclusive | PGK validate inconclusive | POLI cherry-pick inconclusive | Pol eta inh-2 9.53
CC(C)c1ccc(C(c2c(O)c3ccccc3oc2=O)c2c(O)c3ccccc3oc2=O)cc1	Pol eta inh-1 22.4µM (no result: POLI inh, Pol kappa inh-1, POLB inh) | POLI cherry-pick inconclusive | Pol kappa inh-2 37.7 | Pol eta inh-2 inconclusive
C=C1C(=O)O[C@@H]2C[C@@H](C)[C@@H]3C=CC(=O)[C@@]3(C)[C@@H](OC(=O)CC(=O)O[C@H]3[C@@H]4C(=C)C(=O)O[C@@H]4C[C@@H](C)[C@@H]4C=CC(=O)[C@]43C)[C@H]12	WRN inhibitor 44.7µM, POLI inh 4.47µM, PI5P4K alpha inh -66.0, Pol kappa inh-1 35.5µM, POLB inh 20µM, Pol eta inh-1 7.94µM | POLI cherry-pick 18.9 | Pol eta inh-2 16.9
Cc1nc(NC(=O)c2ccccc2)sc1-c1csc(Nc2ccc(C(=O)O)cc2)n1	POLI inh inconclusive, PI5P4K alpha inh inconclusive, Pol eta inh-1 17.8µM | BAZ2B confirm 28.2 | AlphaScreen ctr inactive | POLI cherry-pick 42.3 | Pol kappa inh-2 37.7 | Pol eta inh-2 42.6
